Inconclusive results are not listed. Entries that show only a call come without a potency. Active and inactive are the calls of the source. Calls follow the shape of the dose curve; as a rule, active = well fitted inhibition curve with a large enough effect in the signal ratio in the repeat runs (not every such curve was filed as active); inconclusive = weak or mixed curves, or effect the other way; inactive = no such curve, though single readings can be large or run the other way; the % refers to the signal ratio.
Target: Glucocorticoid receptor (Homo sapiens) (UniProt P04150)
Test: qHTS assay to identify small molecule antagonists of the glucocorticoid receptor (GR) signaling pathway (AID 720692)
Details: GR-bla HeLa, beta-lactamase FRET ratio, dexamethasone-stimulated, 18 h; series mostly up to 58.5 µM
Outline: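 GR-bla HeLa cells carrying a GRE-driven beta-lactamase reporter received compound after 4 h plating, then dexamethasone (5 nM final). After 18 h at 37C, the FRET substrate was loaded for 2 h at room temperature and fluorescence read.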

Sequence of Glucocorticoid receptor (Homo sapiens) (P04150 whole entry, looked up): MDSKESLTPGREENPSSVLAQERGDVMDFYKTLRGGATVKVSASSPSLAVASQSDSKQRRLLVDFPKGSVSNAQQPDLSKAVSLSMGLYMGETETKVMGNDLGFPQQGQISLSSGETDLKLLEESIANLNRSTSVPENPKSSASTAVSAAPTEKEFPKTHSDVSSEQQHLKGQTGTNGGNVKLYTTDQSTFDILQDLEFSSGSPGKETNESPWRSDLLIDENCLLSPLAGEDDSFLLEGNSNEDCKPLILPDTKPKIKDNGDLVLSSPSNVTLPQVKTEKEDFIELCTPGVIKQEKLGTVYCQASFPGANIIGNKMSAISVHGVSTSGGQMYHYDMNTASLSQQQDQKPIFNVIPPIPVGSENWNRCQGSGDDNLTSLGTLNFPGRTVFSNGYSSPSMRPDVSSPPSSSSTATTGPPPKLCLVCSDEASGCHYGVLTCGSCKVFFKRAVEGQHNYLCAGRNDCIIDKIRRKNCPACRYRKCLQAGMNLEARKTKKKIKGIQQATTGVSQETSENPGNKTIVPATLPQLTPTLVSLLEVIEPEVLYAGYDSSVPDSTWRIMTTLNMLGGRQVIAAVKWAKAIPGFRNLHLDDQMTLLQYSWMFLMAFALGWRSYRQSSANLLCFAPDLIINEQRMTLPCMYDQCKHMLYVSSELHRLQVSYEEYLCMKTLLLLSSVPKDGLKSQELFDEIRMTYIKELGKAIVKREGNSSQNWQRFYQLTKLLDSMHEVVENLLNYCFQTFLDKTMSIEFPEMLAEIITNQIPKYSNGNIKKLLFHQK

Compound | Potency
NS(=O)(=O)c1cc2c(cc1Cl)NC(C1CC3C=CC1C3)NS2(=O)=O (stereo not drawn) | inactive
OCCOc1ccc(OCCO)cc1 | inactive
COC(C)(C)CCCC(C)CC=O (stereo not drawn) | inactive
CCOC(=O)CCC(C)=O | inactive
NC(=O)COCCN1CCN(C(c2ccccc2)c2ccc(Cl)cc2)CC1 (stereo not drawn) | inactive
C=CCCCCCCCCC=O | inactive
NS(=O)(=O)c1ccc(C(=O)O)cc1 | inactive
O=C(O)CCCc1ccccc1 | inactive
Cc1cccn2c(=O)c(-c3nnn[nH]3)cnc12 | inactive
CC(C[N+](C)(C)C)OC(N)=O (stereo not drawn) | inactive
COC(=O)c1c(Cl)c(Cl)c(C(=O)OC)c(Cl)c1Cl | inactive
O=C1CCCC(=O)C1 | inactive
CCOC(=O)c1ccc(C)cc1 | inactive
CC1(C)C(O)C(C)(C)C1O (stereo not drawn) | inactive
OC(CCN1CCCCC1)(c1ccccc1)C1CC2C=CC1C2 (stereo not drawn) | inactive
C1CN(CCOCCN2CCOCC2)CCO1 | inactive
COc1nc(N)nc2c1ncn2[C@@H]1O[C@H](CO)[C@@H](O)[C@@H]1O | inactive
Oc1ccc(C2CNCCc3c2cc(O)c(O)c3Cl)cc1 (stereo not drawn) | inactive
O=C(O)COc1nn(Cc2ccccc2)c2ccccc12 | inactive
CC(C)NCC(O)c1ccc(NS(C)(=O)=O)cc1 (stereo not drawn) | inactive
CO[Si](CCCOCC1CO1)(OC)OC (stereo not drawn) | inactive
CCSC(=O)N(CC(C)C)CC(C)C | inactive
NC(=O)c1ccc([N+](=O)[O-])cc1 | inactive
